Only a selection was taken, and hits are over-represented in it overall.
Tb PYK inh: qHTS of Trypanosoma Brucei Inhibitors; TbPYK enzyme, Kinase-Glo Plus ATP luminescence, 45 min; Potency, µM (highest dose often 76.8 µM), for the others: top-dose activity, negative = inhibition, hits mostly inhibitors; 410,000 tested, 0.12% active; AID 624173, 2012; note: potency is the fitted concentration of half-maximal effect; % is set by controls: 0 for no effect and ±100 for the full control effect; nearly all actives have a fitted effect of over 50% in size
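Screened from lowest to highest concentration, compounds were pinned into TbPYK/substrate mixtures, and ADP (130 uM final) was added. Plates sat at room temperature for 45 min prior to Kinase-Glo Plus detection by luminescence.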
Giardia FBPA inh: qHTS Assay for Inhibitors of Fructose-1,6-bisphosphate Aldolase from Giardia Lamblia | AID 2451, 2010 | purified Giardia FBPA | 290,000 tested, 0.71% active | Potency, µM (series often up to 59.6 µM), for the others: at the highest dose activity, negative = inhibition, hits mostly inhibitors | A8B2U2; note: potency is the fitted concentration of half-maximal effect; % is set by controls: 0 for no effect and ±100 for the full control effect; nearly all actives have a fitted effect of over 55% in size
Target sequence (A8B2U2 whole entry, looked up): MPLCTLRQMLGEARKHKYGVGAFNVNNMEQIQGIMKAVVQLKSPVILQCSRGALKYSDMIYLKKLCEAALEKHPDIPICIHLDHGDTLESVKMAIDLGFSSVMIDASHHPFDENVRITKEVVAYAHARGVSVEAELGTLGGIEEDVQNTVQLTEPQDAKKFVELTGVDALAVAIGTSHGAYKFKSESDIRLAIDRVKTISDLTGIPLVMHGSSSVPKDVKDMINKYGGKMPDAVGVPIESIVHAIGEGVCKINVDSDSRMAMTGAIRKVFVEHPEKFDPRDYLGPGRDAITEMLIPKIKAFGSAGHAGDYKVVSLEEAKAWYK
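Giardia FBPA (40 nM reagent) was preincubated 10 min at RT with compound (up to 57.5 uM final), then substrate plus GAPDH/TPI/NAD/arsenate coupling system with diaphorase/resazurin was added; resorufin fluorescence (525/598 nm) was read after 20 min.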
Shiga toxin inh: A qHTS for Small Molecule Inhibitors of Shiga Toxin; Vero cells, Shiga toxin protein synthesis inhibition reporter; inhibition, % at 38.7 µM; 290,000 tested, 9.2% active; AID 2315, 2010; in the data active = inhibition mostly above about 28%, no sharp cut-off; inactive = mostly below about 43%; note: 0% is about no effect
LmPK inhibitor: qHTS Assay for Inhibitors of Leishmania Mexicana Pyruvate Kinase (LmPK) | Q27686 | 290,000 tested, 0.37% active | Potency, µM (highest dose often 57.5 µM), inactives show at the highest dose activity change, negative = inhibition, usual class: inhibitors | purified LmPK, Kinase-Glo ATP luminescence, 1 h; note: potency is the fitted concentration of half-maximal effect; % is set by controls: 0 for no effect and ±100 for the full control effect
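0.1 nM LmPK, 0.5 mM PEP, 0.1 mM ADP; 50 mM imidazole pH 7.2, 7 mM MgCl2, 50 mM KCl; 1 h RT. Kinase-Glo luminescence readout, normalized to no-enzyme (full inhibition) and uninhibited wells.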
CHX counter: Cycloheximide Counterscreen for Small Molecule Inhibitors of Shiga Toxin; cell reporter, cycloheximide protein synthesis inhibition counterscreen; max response, %; 300,000 tested, 12% active; AID 2314, 2010; in the data active = max response mostly above about 13%, no sharp cut-off; inactive = mostly below about 14%; note: read at 38.3 µM for the half of the compounds with a filed dose; 0% is about no effect
RE007 growth inh: qHTS Assay for Inhibitors of the HIV-1 protein Vpr. S. pombe RE007 Vpr strain, BacTiter-Glo ATP luminescence, 24 h. Potency, µM (series often up to 92.2 µM), for the others: top-dose activity change, negative = less growth, hits mostly inhibitors. 360,000 tested, 0.21% active. AID 651644, 2012; active = well fitted falling curve with a large enough effect; inconclusive = small, poorly fitted or top-dose-only effect; inactive = no such curve, though single readings can be large or run the other way; note: potency is the fitted concentration of half-maximal effect; % is set by controls: 0 for no effect and ±100 for the full control effect; nearly all actives have a fitted effect of over 50% in size
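Fission yeast RE007 carrying one integrated HIV-1 vpr copy, seeded at OD 0.01 in PMG+AL medium with 23 nL pinned compound. Grown 24 h at 30 degrees; viability read by BacTiter-Glo luminescence after 5 min.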
The depositor's hits bear a star; ? = inconclusive; · = no result shown; + = active, no number; [ ] = another dose, or the depositor's remark. Unless noted, calls come from the whole dose curve; as a rule, active = well fitted curve in the direction sought with a large enough effect; inconclusive = small, poorly fitted or top-dose-only effect, or another doubt; inactive = no such curve, though single readings can be large; an effect the other way counts as inactive or inconclusive.

SMILES	Tb PYK inh	Giardia FBPA inh	Shiga toxin inh	LmPK inhibitor	CHX counter	RE007 growth inh
O=C(Nc1cccnc1)C1COc2ccccc2O1 (configuration not stated)	2%	·	-12	2%	8	6%
CCOC(=O)c1ccccc1NC(=O)/C=C/C(=O)O	-14%	5%	1	6%	4	-19%
NC(=O)C1CCN(c2csc3ccc(F)cc3c2=O)CC1	-13%	·	·	·	·	·
Cn1cc(C=C2C(=O)Nc3cccnc32)c2ccccc21	·	-26%	32*	·	30*	·
O=C(Nc1ccc2nc3n(c(=O)c2c1)CCCC3)c1cccc(F)c1	6%	6%	39*	1%	42*	-16%
CCN1C(=O)NC(c2ccccc2)C1=O (configuration not stated)	3%	·	·	·	·	2%
Cc1cc(N/N=C2\CC(C)CC(C)(C)C2)nc2ccccc12 (configuration not stated)	1%	-10%	27*	2%	35*	6%
O=C(O)c1cccc(Nc2nc(-c3ccccc3)nc3ccccc23)c1	0%	-6%	40*	-5%	19*	3%
CCOC(=O)C1CCN(C2CCN(C(=O)c3oc4c(C)c(C)ccc4c3C)CC2)CC1	-5%	·	82*	-8%	19*	3%
Cc1ccsc1/C=N/NC(=O)c1c[nH]c2ccccc12	0%	-6%	106*	0%	60*	12%
Cc1nc2ccccc2c(N)c1C(=O)/C=C/c1ccccc1	0%	1%	-10	0%	-3	-1%
CCn1ncc(Br)c1C(=O)Nc1ccc(C(C)C)cc1	2%	-1%	69*	0%	64*	5%
O=C1c2ccccc2NC(c2ccccc2O)N1O (configuration not stated)	-3%	?	-10	-2%	-2	-1%
c1ccc(N/N=C2\CCCc3ccccc32)nc1	0%	-2%	7	-8%	18	-10%
Cc1n[nH]c(=S)n1/N=C/c1cccc(OCc2ccccc2)c1	?	1%	58*	0%	15	-11%
Cc1cnc(NC(=O)c2cc3ccccc3o2)s1	0%	-16%	47	-20%	18*	-8%
COC(=O)c1ccc(CN2C(=O)NC3(CCCCC3)C2=O)cc1	2%	8%	61*	0%	119*	-8%
CCc1ccc(NC(=O)c2cc(CC(C)C)on2)cc1	-1%	0%	39*	0%	33*	-5%
CC(=O)Nc1nc(-c2ccc(Cl)cc2)ns1	-1%	-7%	+	2%	64*	-18%
CCC(C(=O)NCc1ccncc1)c1ccccc1 (configuration not stated)	-10%	-3%	-15	-4%	1	-11%
CCC(=O)NCCc1nc2cc(NC(=O)c3ccc(Cl)cc3)ccc2n1C	11%	1%	64*	-2%	52*	-6%
CCCC(=O)c1ccc(-c2ccccc2)cc1	-24%	1%	84*	-11%	28*	2%
Cc1[nH]n(-c2nc(-c3cccc([N+](=O)[O-])c3)cs2)c(=O)c1C	-10%	-27%	54*	0%	37*	-17%
CCCNC(=O)OCCC12CC3CC(CC(C3)C1)C2	-16%	0%	25*	2%	59*	45%
CCOc1ccc(-c2nnc(SCC(=O)NCc3ccc(Cl)cc3)o2)cc1	-4%	·	·	·	·	·
Cn1ccnc1SCC(=O)Nc1cc(Cl)ccc1Cl	-3%	·	·	·	·	·
CC[C@]1(C(=O)OC)[C@H]2C(=O)N(C)C(=O)[C@H]2[C@H]2CN=C(SCC3CC3)N21	-8%	·	·	·	·	4%
COc1ccc(C(CC(=O)Nc2cccc(C)c2C)N2Cc3ccccc3C2=O)cc1 (configuration not stated)	-3%	·	·	·	·	·
O=C1/C(=C\c2cccc(O)c2O)SC(=S)N1Cc1ccccc1	-19%	?	-1	-3%	-1	?

Screens: PubChem, National Center for Advancing Translational Sciences (NCATS)
